# Screens as filed in PubChem BioAssay.
# D2 PAM-1 = D2 dopamine receptor (human) potentiation; P14416; HEK293 T-REx D2, calcium flux, EC20 dopamine potentiation; potentiation, % at 10 µM; 340,000 tested, 0.34% active; AID 485347;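 active = potentiation over 3 SD above the plate norm, cut at about 30% in these data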; also: 0% is about no effect
#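 Cells plated with tetracycline inducer and held overnight at 30 C; calcium dye loaded 30–90 min at room temperature; baseline taken, compound added and read 180 s; EC20 dopamine then added and read 180 s.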
# D2 PAM-2 = human D2 receptor positive allosteric modulation; P14416; DiscoveRx D2 beta-arrestin cells, luminescence, 90 min; 100% = 57 uM dopamine signal; potentiation, % (no concentration beside the values); 360,000 tested, 0.23% active; in the data active = potentiation above about 50%; inconclusive = mostly about 30% to 49%
#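 D2 cells co-treated with compound plus 50 nM dopamine (EC20) for 90 min at 37 deg C to detect potentiation. Beta-arrestin recruitment was read as enzyme-fragment luminescence after 1 h at ambient temperature. Full response was set by 57 uM dopamine.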
# D2 antagonist = antagonists of human D2 dopamine receptor. HEK293 TREx D2 cells, calcium flux, dopamine EC80. inhibition, % at 10 µM. 340,000 tested, 2% active; in the data active = inhibition above about 30%; inactive = below that, where a call was filed; also: 0% is about no effect
#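 Measurement of antagonist activity uses fluorescent calcium dye in inducible HEK293 T-REx D2 cells: 10 s baseline, compound addition with 180 s read, EC80 dopamine addition with a further 180 s read.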
# D2 ag-1 = human D2 receptor agonism in beta-arrestin assay | P14416 | DiscoveRx PathHunter D2 beta-arrestin, luminescence, 90 min; 100% = 57 uM dopamine signal | activation, % (test concentration not listed) | 360,000 tested, 0.084% active | AID 624465; in the data active = activation above about 40%; inconclusive = between about 15% and that limit
#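 Agonist mode: compounds alone added to overnight-plated D2 PathHunter cells for 90 min at 37 C, with 57 uM final dopamine (EC100) defining full response. Beta-arrestin recruitment detected by chemiluminescent reagent, read after 1 h at ambient temperature.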
# D2 ag-2 = agonists of human D2 dopamine receptor; AID 485358; 340,000 tested, 0.53% active; activation, % at 2 µM; HEK293 T-REx D2 cells, calcium flux agonist mode; P14416;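 active = activation over 3 SD above normal in the single-dose calcium agonist read, cut at about 30% in these data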; also: 0% is about no effect
#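 Calcium-flux readout, 1 cycle/sec over 180 s following compound pin transfer, in inducible HEK293 Trex D2 cells (force-coupled); dopamine controls included. Positive calcium responses during this window marked compounds as potential agonists.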
# D3 arrestin ag = confirmation of human D3 dopamine receptor agonists, beta-arrestin. shares compounds with D2 ag-2. DiscoveRx D3 beta-arrestin cells, luminescence, 90 min. Potency, µM (titrated, usually from 76.9 µM), inactives show at the top dose activation, hits mostly activators. 2,300 tested, 4% active. AID 720506;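 also: potency is read from the fitted curve at half-maximal effect; 100% = dopamine control response; nearly all actives have a fitted effect of over 70% in size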
# Target sequence (P35462 whole entry, looked up): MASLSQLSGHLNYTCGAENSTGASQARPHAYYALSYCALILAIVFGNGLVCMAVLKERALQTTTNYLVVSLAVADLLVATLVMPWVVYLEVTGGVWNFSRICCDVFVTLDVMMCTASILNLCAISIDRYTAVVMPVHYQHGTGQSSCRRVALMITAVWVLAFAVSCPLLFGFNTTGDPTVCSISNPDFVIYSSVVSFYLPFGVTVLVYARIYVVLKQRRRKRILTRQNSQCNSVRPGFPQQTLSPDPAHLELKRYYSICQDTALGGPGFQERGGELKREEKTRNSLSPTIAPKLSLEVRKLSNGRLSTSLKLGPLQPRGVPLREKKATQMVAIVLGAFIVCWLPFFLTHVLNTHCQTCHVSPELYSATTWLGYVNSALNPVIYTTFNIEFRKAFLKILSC
# D2 ag-3 = counter-screen for D3 agonists: human D2 dopamine receptor agonism; shares compounds with D2 ag-2; DiscoveRx PathHunter D2 beta-arrestin, luminescence, 90 min; response scale: percent relative to full dopamine signal; Potency, µM (titrated, usually from 76.9 µM), inactives show at the highest dose activation, actives largely listed as activators; 2,300 tested, 5.9% active; AID 720507; also: potency is read from the fitted curve at half-maximal effect; % of control where 0% means no effect; nearly all actives have a fitted effect of over 70% in size
# An asterisk follows results filed as active; ? = inconclusive; / = not tested or not shown. Rows were chosen to be rich in hits. Some 2.4% of all compounds tested hit in one or more screens of this group. Unless noted, calls follow the shape of the dose curve; as a rule, active = well fitted activation curve with a large enough effect; inconclusive = small, poorly fitted or top-dose-only effect; inactive = flat fitted curve, though single readings scatter.
SMILES,D2 PAM-1,D2 PAM-2,D2 antagonist,D2 ag-1,D2 ag-2,D3 arrestin ag,D2 ag-3
O=C(ONC1=NCCCCC1)c1ccc(Cl)cc1,5,?,7,?,1,/,/
Cc1ccc(CNC(=O)C2CCN(S(=O)(=O)c3cccc4nonc34)CC2)cc1,-2,4,-5,-2,1,/,/
COc1ccccc1NC(=O)N1CCN(c2ccccn2)CC1,-10,4,-30,-4,37*,5%,0%
Cc1nnc(N2C(=O)C(O)=C(C(=O)c3ccco3)C2c2ccc(F)cc2)s1 (stereo not drawn),5,-2,-19,-4,17,-6%,-3%
COc1ccc(/C=N/NC(=O)CCN2CCN(c3ccccc3)CC2)c(OC)c1OC,-24,-10,84*,?,80*,11%,?
O=C1C2CCCN2C(=O)N1CCCCN1CCN(c2ccccc2)CC1 (stereo not drawn),-32,4,62*,?,86*,?,?
Cn1cc(CN2CCN(c3ccc(Cl)cn3)CC2)c(-c2ccccc2F)n1,-1,-18,5,0,2,/,/
O=C(NCCCN1CCN(c2ccccc2F)CC1)C1CCC(=O)N1C1CCCC1 (stereo not drawn),-17,-5,66*,4,72*,9%,?
OC(CN1CCN(c2ccccn2)CC1)Cn1c2ccc(Cl)cc2c2cc(Cl)ccc21 (stereo not drawn),3,-1,-3,-6,9,/,/
CC(C)(C)OC(=O)N1CCC(NC(=O)c2[nH]cnc2C(=O)Nc2ccc(Cl)cc2)CC1,6,-16,1,-1,1,-2%,-2%
COc1ccc2sc(-c3ccccc3OC)c(-c3ccc(OC)c(F)c3)c2c1,-34,-6,3,-1,48*,-6%,-2%
COc1cc(NC(=O)C2CCN(c3cnc4ccccc4n3)CC2)cc(OC)c1OC,-19,/,/,/,0,/,/
COC(=O)c1ccc(OCC(O)CN2CCN(C(=O)c3ccco3)CC2)cc1 (stereo not drawn),6,22,11,?,0,/,/
CC(Oc1cc2oc(=O)cc(-c3ccccc3)c2cc1Cl)C(=O)NCC1CCC(C(=O)O)CC1 (stereo not drawn),-17,-13,43*,2,43*,4%,1%
COc1ccc([C@H]2CC(=O)C=C(c3cccc4c3Oc3ccccc3S4)C2)cc1OC,4,3,6,-1,1,3%,4%
COc1ccc(OC)c(NC(=O)Cn2nc3c(cc2=O)CCCC3)c1,3,/,/,/,0,/,/
CCN(C(=O)CSc1nnc(-c2ccc(C)cc2)n1N)c1c(N)n(Cc2ccccc2)c(=O)[nH]c1=O,-1,-22,-7,6,-1,-5%,-6%
COc1ccc(-n2c(N)cc(=O)nc2SCC(=O)N2CCN(c3ccccc3)CC2)cc1,-8,-3,1,-1,21,-12%,-4%
COc1cc(C=NCC2OCCc3ccccc32)cc(OC)c1 (stereo not drawn),-12,-7,-4,5,42*,12%,9%
CNCc1c(OCc2ccccc2)ccc2ccccc12,-10,-10,79*,-3,0,/,/
CC1(C)C2([N+](=O)[O-])CN3CC1([N+](=O)[O-])CN(C2)C3c1ccc(O)c(O)c1 (stereo not drawn),5,5,10,1,1,17%,4%
COc1cccc(C(=O)NCC(c2ccc(N(C)C)cc2)N2CCc3ccccc32)c1 (stereo not drawn),8,/,/,/,-4,/,/
CC(C)N1CCN(Cc2cccc(-c3ccco3)c2)CC1CCO (stereo not drawn),-3,-16,14,3,0,-8%,-6%
CCN(CC(=O)Nc1ccccc1C(F)(F)F)CC(=O)c1[nH]c(C)c(C(C)=O)c1C,/,-19,/,-2,/,/,/
Oc1ccccc1N=Cc1c(O)ccc2ccccc12,15,-7,-2,8,24,/,/
SMILES,D2 PAM-1,D2 PAM-2,D2 antagonist,D2 ag-1,D2 ag-2,D3 arrestin ag,D2 ag-3
Cc1sc2nc(CSC(C)C(=O)Nc3ccc(C#N)cc3)[nH]c(=O)c2c1C (stereo not drawn),0,-13,-5,-5,0,/,/
COc1ccc(N2CCN(Cc3nc(N)nc(N4CCCc5ccccc54)n3)CC2)cc1,-12,-9,7,4,49*,4%,14%
O=C(Cc1csc(Nc2nc(=S)[nH]c3ccccc23)n1)NCCCN1CCN(c2ccccc2F)CC1,-19,-28,67*,13,47*,9%,15%
Cc1ccc(CNC(=O)c2ccc3c(c2)nc(C)n3-c2cccc(F)c2)cc1,14,/,/,/,0,/,/
CCOC(=O)N1CCN(CC(=O)Nc2ccc(Oc3ccccc3)cc2)CC1,-24,22,43*,44*,56*,?,?
COc1ccc(CCNC(=O)Cc2c(C)c3ccc(O)c(C)c3oc2=O)cc1OC,3,/,/,/,0,/,/
CCn1cc(CN2CCC(n3nccc3NC(=O)c3ccccc3OC)CC2)cn1,-11,-10,21,-2,-1,/,/
Cc1cc(C)c(C#N)c(N2CCCC2)n1,2,-2,6,-1,-1,/,/
O=C(NCCCN1CCCC1=O)c1cc(NS(=O)(=O)c2ccc(F)cc2)cc(NS(=O)(=O)c2ccc(F)cc2)c1,-2,-10,-1,-1,0,/,/
Cc1ccccc1Cn1c(C)c(CNCc2ccccc2)c(C(=O)O)c1C,0,/,/,/,-1,/,/
Nc1nc(CN2CCN(c3ccccc3F)CC2)nc(N2CCCc3ccccc32)n1,-17,13,79*,?,82*,?,?
CC1CC(C)CN(CCCNC(=O)CN2C(=O)CSc3ccc(S(=O)(=O)N4CCOCC4)cc32)C1 (stereo not drawn),-18,-24,40*,2,29,-4%,8%
O=C1C2CCCN2C(=O)N1CCCCN1CCN(c2cccc(Cl)c2)CC1 (stereo not drawn),-19,-37,80*,2,66*,17%,13%
CC1CCC(NCCNC(=O)c2ccco2)CC1 (stereo not drawn),-22,-15,14,-5,68*,-18%,-7%
O=C(NCCN1CCN(c2ccccc2)CC1)C1CCN(S(=O)(=O)c2cccs2)CC1,/,-6,/,?,/,?,?
CCOC(=O)c1[nH]c(C)c(C(=O)N2CCN(c3ccccc3)CC2)c1C,-5,-18,23,-3,31*,2%,2%
COc1ccc(NC(=O)CCN2CCN(c3ccc(F)cc3)CC2)cc1,-29,-15,77*,2,65*,12%,8%
Cc1ccc(Cn2cnc3nc4c(cc3c2=O)CC(C)CC4)cc1 (stereo not drawn),13,/,/,/,0,/,/
